# Screens deposited in PubChem BioAssay by several laboratories.
# Compounds with a hit are over-represented: about 2.5% of the library has one in this group of screens.
# PG9 Ab binder: binders of HIV-1 gp120 antibody PG9, primary screen, biochemical, TR-FRET; TR-FRET gp120-PG9 antibody binding; inhibition, % at 6.7 µM; hit rate 0.43% among 360,000; in the data active = inhibition above about 8.5%
# Granule exo inh: LAMP-1 surface exposure blockers, TALL-104 cells – cell-based, flow cytometry, MLPCN library, primary screen; AID 651702, 2012; inhibition, % at 10 µM; hit rate 0.66% among 360,000; TALL-104 LAMP-1 surface exposure; cells stimulated with thapsigargin and PMA;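 active = inhibition above about 55%, limit read from the data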
# rCAG RNA binder: binders of r(CAG) RNA repeats, primary screen, biochemical, fluorescence; inhibition, % at 3 µM; AID 651821, 2012; r(CAG) RNA repeat, TO-PRO-1 dye displacement fluorescence; hit rate 1.3% among 370,000;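 active = inhibition above the plate cutoff, the mean of all test compounds on that plate plus 3 SD, cut at about 35% in these data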;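 also: 0% = DMSO alone and 100% = 100 µM mitoxantrone as full dye displacement; higher means more dye released from RNA so lower well fluorescence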
# ABCB6 inh 2: ABCB6 transporter inhibitors, primary screen, K562-ABCB6 cells, flow cytometry, MLPCN library | fluorescence ratio to DMSO, % at 10 µM | AID 602162, 2011 | hit rate 0.19% among 360,000 | K562-ABCB6 porphyrin accumulation, 1 h; hits give low values | ATP-binding cassette sub-family B member 6 (Homo sapiens), Q9NP58;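 active = fluorescence ratio to DMSO below 75%, the collection mean minus 3 SD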;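 also: signal is porphyrin accumulated inside mitochondria; 100% equals median channel fluorescence of DMSO control wells; lower ratio means ABCB6 inhibition with less porphyrin fluorescence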
# Target sequence (Q9NP58 whole entry, looked up): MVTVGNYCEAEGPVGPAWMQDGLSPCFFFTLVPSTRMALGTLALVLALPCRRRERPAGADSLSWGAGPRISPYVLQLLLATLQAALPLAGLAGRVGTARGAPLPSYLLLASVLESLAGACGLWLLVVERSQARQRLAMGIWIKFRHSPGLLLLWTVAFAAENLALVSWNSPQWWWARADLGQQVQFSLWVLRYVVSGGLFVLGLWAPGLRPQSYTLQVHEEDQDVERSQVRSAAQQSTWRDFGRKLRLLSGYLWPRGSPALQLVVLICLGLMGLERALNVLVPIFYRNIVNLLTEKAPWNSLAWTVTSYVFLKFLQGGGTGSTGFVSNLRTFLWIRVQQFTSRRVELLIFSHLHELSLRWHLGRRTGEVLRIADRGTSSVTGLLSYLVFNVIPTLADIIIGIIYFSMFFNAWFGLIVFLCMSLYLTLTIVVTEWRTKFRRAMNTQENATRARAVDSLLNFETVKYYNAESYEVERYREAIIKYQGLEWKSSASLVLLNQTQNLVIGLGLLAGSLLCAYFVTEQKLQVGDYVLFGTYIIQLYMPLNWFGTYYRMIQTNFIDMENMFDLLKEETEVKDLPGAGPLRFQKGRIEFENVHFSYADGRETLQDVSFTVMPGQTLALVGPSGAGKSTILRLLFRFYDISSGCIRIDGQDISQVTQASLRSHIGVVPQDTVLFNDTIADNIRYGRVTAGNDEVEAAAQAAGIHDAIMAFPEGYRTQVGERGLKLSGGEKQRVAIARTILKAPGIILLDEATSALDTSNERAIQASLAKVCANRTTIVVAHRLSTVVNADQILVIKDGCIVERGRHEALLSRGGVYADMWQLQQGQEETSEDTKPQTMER
# rCAG bind conf: small molecules binding CAG repeat RNA – biochemical, fluorescence, confirmation. inhibition, % at 3 µM. r(CAG) RNA repeat, TO-PRO-1 dye displacement fluorescence. hit rate 70% among 4,300. shares compounds with rCAG RNA binder. AID 652065, 2013;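 active = inhibition above a per-plate cutoff, the mean inhibition of sample wells plus 3 SD, cut at about 35% in these data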;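 also: loss of TO-PRO-1 fluorescence as compound displaces dye from 1x1 AA loop RNA; 0% = DMSO only wells and 100% = 100 µM mitoxantrone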
# DNA CAG counter: displacement of TO-PRO-1 from CAG DNA duplex, counter-screen for rCAG RNA repeat binder project, biochemical, fluorescence, TO-PRO-1 dye, d(CAG) DNA oligo; hit rate 94% among 4,300; d(CAG) DNA oligo TO-PRO-1 dye displacement; shares compounds with rCAG RNA binder; inhibition, % at 3 µM;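 active = inhibition above its plate's cutoff, the mean test-well inhibition plus 3 SD, cut at about 4.8% in these data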;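 also: 0% = DNA dye mix with DMSO and 100% = 100 µM mitoxantrone; hits displace the dye from DNA and so lower well fluorescence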
# DNA CAG DR: inhibitors of DNA CAG/GTC TO-PRO-1 complex, dose response, counter-screen for rCAG RNA repeat binder project, biochemical, fluorescence, TO-PRO-1 dye; DNA CAG/GTC duplex TO-PRO-1 dye displacement fluorescence; shares compounds with rCAG RNA binder; hit rate 20% among 250; IC50, µM; AID 686960, 2013; in the data active = IC50 below about 10 µM
# Active calls of the source: *; i = inactive; ? = inconclusive; / = no result given.
SMILES,PG9 Ab binder,Granule exo inh,rCAG RNA binder,ABCB6 inh 2,rCAG bind conf,DNA CAG counter,others
O=C(O)c1cccc(N2C(=O)C3C4C=CC(C4=C(c4ccccc4)c4ccccc4)C3C2=O)c1 (stereo unspecified),1,-2,35*,101,47*,12*,
OCC1OC(c2ccccc2)OC2COC(c3ccccc3)OC12 (stereo unspecified),0,14,-2,105,/,/,
COc1ccc(CCNC(=O)COC(=O)C2CC2)cc1OC,0,-1,0,99,/,/,
O=C(CCN1C(=O)/C(=C/c2cccs2)SC1=S)Nc1ccc(C(=O)O)c(O)c1,-1,1,93*,98,80*,50*,
CC(Oc1ccc2c(c1)oc(=O)c1ccccc12)C(=O)NC(Cc1c[nH]c2ccc(O)cc12)C(=O)O (stereo unspecified),-3,5,43*,101,27,6.1*,
COc1ccc(/C=C2/C(=N)N3N=C(CC(=O)N4CCCC4)SC3=NC2=O)cc1OC,1,-2,17,102,/,/,
COc1ccc(NS(=O)(=O)c2cccc(C(=O)Nc3ccccc3C(=O)O)c2)cc1,0,5,66*,97,52*,20*,
CCCCCCCCCCCCCCCCCCNc1ccn(C2OC(COP(=O)(O)OCC3OC(n4cc(F)c(=O)[nH]c4=O)CC3O)C(O)C2O)c(=O)n1 (stereo unspecified),-1,6,55*,150,61*,36*,
COc1ccc(-c2cc(-c3ccc(Cl)cc3)c(C#N)c(SCC(=O)O)n2)cc1,2,7,80*,99,85*,55*,
Cc1oc2c(c(C)cc3oc(=O)c(CC(=O)N[C@@H](CC(C)C)C(=O)O)c(C)c32)c1C,2,-1,43*,104,33,6.3*,
CC(=O)Oc1ccc(/C=C2\N=C(C3CCCCC3)OC2=O)cc1,0,40,-1,92,/,/,
Cc1ccc(S(=O)(=O)Nc2ccccc2C(=O)N2CCCCCC2)cc1,2,12,-1,101,/,/,
CCOc1ccc(C2C(C(=O)c3ccc(C)o3)=C(O)C(=O)N2c2nc(C)c(C(=O)OC)s2)cc1 (stereo unspecified),0,0,24,101,/,/,
COC(=O)C1=C(C)NC(=O)/C1=C\c1cc(C)n(-c2cccc(C)c2)c1C,-2,-5,23,109,/,/,
Nc1o[nH]c(=O)c1C1CCCCC1,0,4,2,95,/,/,
COc1c(CC=C(C)C)cc(C2CC(=O)c3c(O)cc(O)cc3O2)cc1CC=C(C)C (stereo unspecified),-2,42,32,101,/,/,
O=C(N/N=C/c1ccc([N+](=O)[O-])o1)c1cn(-c2ccccc2)nc1-c1ccccc1,1,-3,39*,127,19,10*,
CC(C)(C)C(=O)NC(=S)Nc1sc2c(c1C(N)=O)CCC2,1,1,3,96,/,/,
CCCCn1c(SCC(=O)NCc2ccco2)nc2ccc(N3CCOCC3)cc2c1=O,-2,0,13,90,/,/,
Cc1nc(CNS(=O)(=O)c2cccc(F)c2)cs1,1,2,2,94,/,/,
COC(=O)c1ccccc1NS(=O)(=O)c1ccc2c3c(cccc13)C(=O)N2,-1,-8,9,103,/,/,
CN(C)c1ccc(-c2noc(C3CCN(S(=O)(=O)c4cccc(C(=O)O)c4)CC3)n2)cc1,-4,-5,65*,99,68*,32*,
COc1ccc(-n2nc3c(c2NC(=O)C(C)Oc2ccccc2)CS(=O)C3)cc1 (stereo unspecified),0,-2,-4,97,/,/,
COc1ccc(-c2cc(-c3ccccc3)c(C#N)c(SCC(=O)O)n2)cc1,1,-1,11,97,/,/,
Cc1ccc(OCC(=O)OCC(=O)c2cccc([N+](=O)[O-])c2)cc1C,0,0,0,96,/,/,
SMILES,PG9 Ab binder,Granule exo inh,rCAG RNA binder,ABCB6 inh 2,rCAG bind conf,DNA CAG counter,others
CN(C)c1ccc(N=Nc2ccc(S(=O)(=O)O)cc2)c2ccccc12,-5,24,77*,98,59*,24*,
O=C(NC(=S)NNC(=O)c1ccccc1O)c1ccco1,-4,4,2,100,/,/,
O=C(C1=C(O)C(=O)N(CCN2CCOCC2)C1c1ccc(Br)cc1)c1cc2ccccc2o1 (stereo unspecified),6,-8,20,104,/,/,
CCc1c(O)nc(SCC(=O)Nc2ccccc2OC)n(-c2ccccc2C)c1=O,0,-1,14,101,/,/,
CN(Cc1ccccc1)C(=O)NC1CCCCC1,-2,0,1,105,/,/,
Cc1ccc2nc(N/C(=N/S(=O)(=O)c3cccs3)c3ccccc3Cl)sc2c1,0,1,71*,95,51*,19*,
O=[N+]([O-])c1cccc(S(=O)(=O)Nc2ccccn2)c1,1,?,-1,101,/,/,
Cc1ccccc1C(=O)Nc1cccc(C(=O)N/N=C/c2cc(Cl)cc([N+](=O)[O-])c2O)c1,-3,2,87*,91,73*,36*,
COc1ccc(S(=O)(=O)/N=C2/NC(=O)/C(=C\c3cc(OC)c(OC)cc3[N+](=O)[O-])S2)cc1,1,0,75*,100,63*,23*,
CC(SCc1ccccc1)C(=O)Nc1ccc(F)cc1 (stereo unspecified),2,-1,6,92,/,/,
O=C(O)/C=C\c1cn(-c2ccccc2)nc1-c1cc2ccccc2o1,-1,5,72*,97,62*,22*,
CC(=Cc1ccccc1)C=C1SC(=S)N(CCCC(=O)Nc2ccc(C(=O)O)c(O)c2)C1=O,-3,3,93*,103,92*,76*,
Cc1cc(C(=O)CCC(=O)Nc2ncccc2O)c(C)s1,-3,-2,5,106,/,/,
O=C(CC(C(=O)O)c1ccc(Cl)cc1Cl)c1ccc(Cl)cc1 (stereo unspecified),-1,-6,41*,108,21,4,
Cc1ccc(CSc2nnc(CNc3ccc(F)cc3)o2)cc1,0,2,-3,98,/,/,
O=C(NC(=S)Nc1ccc(S(=O)(=O)Nc2nccs2)cc1)c1ccccc1F,0,-16,42*,104,41*,13*,
